Among all 220,000 compounds or so, about 800 (0.36%) were called active. Only a selection was taken, and actives are over-represented in it overall. Unmarked numbers belong to inactive results.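 The calls were made as follows: active = inhibition above about 30% (limit read from the data); inactive = the rest.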

For this test, the target named is Eukaryotic translation initiation factor 4E (Mus musculus) + Eukaryotic translation initiation factor 4 gamma 1 (Homo sapiens) (UniProt P63073+Q04637). Nature of the test: blockers of eIF4G binding by eIF4E – biochemical, uHTS, TR-FRET, eIF4GI fragment, primary screen (AID 782).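 Also: 0% = full FRET control wells and 100% = background wells lacking eIF4GI fragment.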 As to conditions: TR-FRET eIF4E-eIF4GI(517-606) binding, 2 h; at 21.7 µM; hits give high values. (TR-FRET usually uses a lanthanide donor and a delayed reading to cut background.)
Chain of Eukaryotic translation initiation factor 4E (Mus musculus) + Eukaryotic translation initiation factor 4 gamma 1 (Homo sapiens) (P63073 whole entry, looked up, the tested form may be a part): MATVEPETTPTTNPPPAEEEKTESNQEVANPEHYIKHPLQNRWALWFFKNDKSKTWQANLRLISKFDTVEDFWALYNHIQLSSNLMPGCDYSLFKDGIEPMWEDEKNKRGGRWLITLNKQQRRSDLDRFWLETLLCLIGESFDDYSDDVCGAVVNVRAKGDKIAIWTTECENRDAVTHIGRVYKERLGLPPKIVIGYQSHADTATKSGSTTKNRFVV
Chain of Eukaryotic translation initiation factor 4E (Mus musculus) + Eukaryotic translation initiation factor 4 gamma 1 (Homo sapiens) (Q04637 whole entry, looked up, the tested form may be a part): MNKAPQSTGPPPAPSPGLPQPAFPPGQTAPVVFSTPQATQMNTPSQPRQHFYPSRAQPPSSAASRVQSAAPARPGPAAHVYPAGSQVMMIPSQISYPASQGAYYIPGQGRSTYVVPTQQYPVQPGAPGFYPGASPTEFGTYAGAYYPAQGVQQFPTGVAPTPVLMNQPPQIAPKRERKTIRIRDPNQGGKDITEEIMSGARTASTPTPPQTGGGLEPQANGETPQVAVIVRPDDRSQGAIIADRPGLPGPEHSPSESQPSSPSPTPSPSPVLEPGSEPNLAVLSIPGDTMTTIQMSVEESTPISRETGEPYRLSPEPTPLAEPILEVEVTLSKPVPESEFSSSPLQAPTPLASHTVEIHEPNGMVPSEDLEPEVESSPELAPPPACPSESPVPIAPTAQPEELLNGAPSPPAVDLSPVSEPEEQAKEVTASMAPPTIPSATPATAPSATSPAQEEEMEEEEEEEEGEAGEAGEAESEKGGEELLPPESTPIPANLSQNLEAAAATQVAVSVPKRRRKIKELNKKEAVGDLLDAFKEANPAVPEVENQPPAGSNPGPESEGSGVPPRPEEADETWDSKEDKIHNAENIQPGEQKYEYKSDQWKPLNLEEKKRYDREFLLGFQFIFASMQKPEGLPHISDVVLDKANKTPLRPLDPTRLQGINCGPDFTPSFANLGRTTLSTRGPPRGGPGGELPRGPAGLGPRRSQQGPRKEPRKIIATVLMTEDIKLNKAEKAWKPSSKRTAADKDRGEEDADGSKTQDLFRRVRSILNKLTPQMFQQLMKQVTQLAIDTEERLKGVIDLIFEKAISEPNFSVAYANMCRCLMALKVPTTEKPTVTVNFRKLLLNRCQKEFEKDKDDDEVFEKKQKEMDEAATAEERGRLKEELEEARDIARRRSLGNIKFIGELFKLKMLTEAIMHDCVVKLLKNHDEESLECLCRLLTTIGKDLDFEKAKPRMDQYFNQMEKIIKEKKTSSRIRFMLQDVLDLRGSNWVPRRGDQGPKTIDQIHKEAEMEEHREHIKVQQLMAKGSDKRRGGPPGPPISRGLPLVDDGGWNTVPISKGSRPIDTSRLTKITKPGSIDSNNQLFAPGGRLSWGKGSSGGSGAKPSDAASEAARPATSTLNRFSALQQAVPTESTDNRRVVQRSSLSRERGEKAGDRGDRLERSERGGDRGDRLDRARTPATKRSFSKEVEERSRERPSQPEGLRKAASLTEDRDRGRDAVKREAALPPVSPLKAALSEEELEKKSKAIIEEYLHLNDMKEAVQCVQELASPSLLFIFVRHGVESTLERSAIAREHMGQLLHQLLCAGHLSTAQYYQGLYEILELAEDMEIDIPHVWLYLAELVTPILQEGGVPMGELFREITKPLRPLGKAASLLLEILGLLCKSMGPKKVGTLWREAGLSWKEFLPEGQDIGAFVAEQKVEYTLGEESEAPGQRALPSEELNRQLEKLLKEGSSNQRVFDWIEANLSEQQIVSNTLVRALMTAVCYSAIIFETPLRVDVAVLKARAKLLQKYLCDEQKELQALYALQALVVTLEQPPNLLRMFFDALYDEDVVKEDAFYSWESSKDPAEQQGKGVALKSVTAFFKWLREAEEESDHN
The inhibition is the relative decrease from the control value, in per cent. As to `O=C1Nc2cc(Cl)c(Cl)cc2N(O)N1c1ccccc1Cl`, the inhibition is 0.39%.

In the case of `CC(C)CNc1ncnc2c1cnn2Cc1ccc(Cl)cc1`, the inhibition was -0.57%.

As to `N/C(=N\S(=O)(=O)c1cc(C(F)(F)F)cc(C(F)(F)F)c1)c1cccs1`, the inhibition was 0.14%.

Regarding `Cc1ccc(-c2nc(SCC(=O)Nc3ccccc3OC(F)F)c3c(C)c(C(=O)O)sc3n2)cc1`, the inhibition was 34.5% (active).

`COc1ccc(NC(=S)NC2CCS(=O)(=O)C2)cc1` (stereo not given): the inhibition is 49.7% (active).

As for `COc1ccc(C2C(C(=O)N3CCN(c4ccc(OC)cc4)CC3)c3ccccc3C(=O)N2C)cc1` (stereo not given), the inhibition was -1.58%.

Take `COC(=O)/C=C(\Oc1ccccc1)C1(O)CCCCC1`: the inhibition was 3.79%.

As to `O=C(c1ccc(Br)o1)N(c1ccccn1)C1CCCCC1`, the inhibition is 1.85%.

For the compound `Cc1nn(CC(=O)N/N=C/c2ccc(F)cc2)c(C)c1[N+](=O)[O-]`, the inhibition is 10.1%.

With `Cc1ccnc(NC(=O)CCCOc2ccccc2)c1`, the inhibition was 3.5%.

With `CCCn1nc2cc(C(=O)NCc3ccccc3)ccc2c1OCC`, the inhibition was 5.83%.

In the case of `CC(C)(C)NC(=O)C(=O)NN=C1CCCCCCC1`, the inhibition is 39.2% (active).

`Cc1ccc(C)c(SCc2nc3sc(C(=O)O)c(C)c3c(=O)[nH]2)c1`: the inhibition was -9.58%.

Regarding `Cc1cc(-c2n[nH]c(=S)n2/N=C/c2ccco2)n[nH]1`, the inhibition was -0.15%.

For the compound `O=C(Nc1ccc(Br)cc1)C1CCC(=O)N1Cc1ccccc1Cl` (stereo not given), the inhibition is 7%.

On to `COC(=O)Cc1csc(/N=C/c2c(O)n(-c3cccc(C(F)(F)F)c3)c(=O)c3ccccc23)n1`, for which the inhibition was 1.31%.

On to `Oc1c(C(c2ccccn2)N2CCOCC2)ccc2cccnc12` (stereo not given), for which the inhibition is 5.26%.

Take `O=C1c2ccccc2C(O)N1Cc1ccccc1Cl` (stereo not given): the inhibition is 43.6% (active).

Turning to `O=C(NNC1=NCCC1)c1cccc(S(=O)(=O)N2CCCCC2)c1`, the inhibition was 6.05%.

Turning to `CNc1ccc(NC(C)=O)cc1[N+](=O)[O-]`, the inhibition is -0.25%.

The values above are taken from PubChem BioAssay AID782 (Emory University Molecular Libraries Screening Center, 2007).
